# Test results taken from the supplement of paper PMC8728848.
# About 410 targets per protein were measured; listed, in parts, are those with the strongest signals and a random draw of the rest.
# Legend:
# Experiment in all cases: glycan array binding signal (z-score within array); higher = stronger binding
# Conditions in all cases: glycan notation: IUPAC condensed, linker removed
# [1] = tested on: GalNAc(b1-3)Gal(a1-6)Gal(b1-4)Glc
# Procedure, shortened: (§1)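 From the Consortium for Functional Glycomics database, 3228 arrays were curated, keeping only those whose protein sequence was available. Binding is given as a within-array Z-score averaged across arrays sharing a protein sequence and across linkers. Negative Z-scores can be read as non-binding.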
# [2] = tested on: GalNAc(b1-4)Gal(b1-4)Glc
# Procedure, shortened: as §1
# [3] = tested on: GalNAc(a1-3)Gal
# Procedure, shortened: as §1
# [4] = tested on: GalNAc(b1-6)GalNAc
# Procedure, shortened: as §1
# [5] = tested on: GalNAc(b1-3)GalNAc
# Procedure, shortened: as §1
# [6] = tested on: GalNAc(b1-4)GlcNAc(b1-3)GalNAc(b1-4)GlcNAc
# Procedure, shortened: as §1
# [7] = tested on: GalNAc(b1-3)GlcNAc
# Procedure, shortened: as §1
# [8] = tested on: GalNAc(b1-3)Gal(a1-4)Gal(b1-4)GlcNAc
# Procedure, shortened: as §1
# [9] = tested on: GalNAc(b1-4)GlcNAc(b1-2)Man(a1-3)[GalNAc(b1-4)GlcNAc(b1-2)Man(a1-6)]Man(b1-4)GlcNAc(b1-4)GlcNAc
# Procedure, shortened: as §1
# [10] = tested on: GalNAc(a1-3)GalNAc(b1-3)Gal(a1-4)Gal(b1-4)Glc
# Procedure, shortened: as §1
substance,measurement,setting,value
"BambL (Burhholderia ambifaria), Q0B4G1",glycan array binding signal (z-score),[1],-0.314
same,glycan array binding signal (z-score),[2],-0.316
Actinohivin (Actinomycete K97),glycan array binding signal (z-score),[3],-0.192
same,glycan array binding signal (z-score),[4],-0.188
LcI (Legionella pneumophila),glycan array binding signal (z-score),[5],-0.554
same,glycan array binding signal (z-score),[6],-0.365
AgI/II Vhelical-GFP (Streptococcus mutans),glycan array binding signal (z-score),[3],-0.061
same,glycan array binding signal (z-score),[7],-0.152
AgI/IIC123-GFP (Streptococcus mutans),glycan array binding signal (z-score),[8],1.61
same,glycan array binding signal (z-score),[2],-0.438
same,glycan array binding signal (z-score),[9],-0.272
Epa22,glycan array binding signal (z-score),[1],-0.822
"SiiE (Salmonella typhimurium), A0A0H3NVH0",glycan array binding signal (z-score),[10],-1.13
